# From PubChem BioAssay
# This is a sample that favours compounds with a hit; in the whole collection about 2.2% have one here.
# Shn3 3UTR inh – reduction of Shn3 3'UTR firefly luciferase signal, primary screen, Schnurri-3 inhibitor project, cell-based, Clone20 osteoblasts, set 2 | 360,000 tested, 0.52% active | inhibition, % at 12.5 µM | Clone20 osteoblast Shn3 3'UTR firefly luciferase, 24 h;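 active = mean inhibition of at least 75% with every replicate also reaching 75%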;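 note: 0% = median of neutral control wells and 100% = pilot-screen positive control compound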
# TRPM1 prom inh – inhibitors of MITF-dependent TRPM1 promoter reporter, primary screen, cell-based, SK-MEL-5, single point, luciferase; inhibition, % at 12.5 µM; 330,000 tested, 0.83% active; SK-MEL-5 TRPM1 promoter luciferase, 24 h; AID 488899, 2010;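 active = mean inhibition across replicates of 60% or more, whatever share of single replicates reaches that level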
# EWS-Fli block – EWS/Fli-driven NR0B1 reporter inhibitors, primary screen, A673 cells, NR0B1 luciferase, luminescence, MLPCN library; viability-normalised; inhibition, % at 12.6 µM; 350,000 tested, 0.67% active;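 active = mean inhibition of at least 50% after viability correction, with every replicate also passing that limit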;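 note: firefly luciferase signal divided by Alamar Blue viability fluorescence both relative to DMSO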
# LGR2 antag – inhibitors of bursicon-induced LGR2 CRE-luciferase signal, primary screen, cell-based, HEK293, CRE-luciferase reporter, bursicon stimulation; bursicon-stimulated, 4 h; AID 720647, 2013; Drosophila bursicon receptor LGR2 (rickets); 380,000 tested, 0.35% active; inhibition, % at 9.99 µM;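 active = drop in luminescence signal, shown as inhibition above about 50% in the replicate tests, limit read from the data, passing the limit was not always enough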;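 note: agonist challenge used bursicon conditioned medium at about half maximal strength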
# PAX8 inh HTS – inhibitors of PAX8-driven TPO luciferase reporter, primary screen, RMG-I cells, single concentration; AID 652154, 2013; inhibition, % at 12.6 µM; SteadyGlo, 24 h; 360,000 tested, 1.2% active;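 active = mean replicate inhibition at least 60% with every replicate also reaching 60%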;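 note: luciferase light reporting Pax8 driven TPO promoter activity; plate controls were median of neutral control wells for no effect and mitoxantrone controls for full effect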
# EBV LMP1 NFkB – EBV LMP1-driven NF-kappaB luciferase reporter inhibitors, primary screen, cell-based, luminescence, single point; LMP1-induced NF-kappaB luciferase reporter cells; inhibition, % at 12.5 µM; 350,000 tested, 0.69% active; AID 504558, 2011; in the data active = inhibition above about 41%;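 note: 0% = neutral control wells and 100% = reference inhibitor control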
# An asterisk follows results filed as active; ? = inconclusive; · = no result given.
SMILES,Shn3 3UTR inh,TRPM1 prom inh,EWS-Fli block,LGR2 antag,PAX8 inh HTS,EBV LMP1 NFkB
Cc1c(C#N)c(O)n(CCO)c(=O)c1N=Nc1ccc2c(c1)COC2=O,-2.8,61.8*,12.0,17.5,-17.4,17.6
CO[C@@H]1CN(C)C(=O)c2ccc(NC(=O)CN(C)C)cc2OC[C@@H](C)N(C(=O)C2CCOCC2)C[C@H]1C,·,·,0.5,5.8,-3.7,·
COc1ccc(-c2cc(NC=O)c3ncc(-c4ccc(OC)c(OC)c4)n3c2)c(OC)c1,37.3,·,46.6,-45.8,82.9*,·
COc1ccc(C(=O)N2CC(=O)Nc3ccccc32)cc1S(=O)(=O)N1CCCC1,32.3,-12.1,-4.3,21.1,8.2,43.2*
O=C(C[C@@H]1C[C@H]2c3cc(NC(=O)Nc4ccccc4F)ccc3O[C@H]2[C@H](CO)O1)NCc1ccc(Oc2ccccc2)cc1,·,·,-2.7,48.0,74.6*,·
CO[C@H]1CN(C)C(=O)c2cc(NC(=O)c3ccno3)ccc2OC[C@H](C)N(S(C)(=O)=O)C[C@H]1C,·,·,0.5,16.9,-14.8,·
Fc1cccc(-c2ccc(C3[C@H]4CNC[C@@H]3N4CC3CCOCC3)cc2)c1 (stereo partly specified),·,·,·,-28.0,·,·
Cc1cccc(NC(=O)CC23CC4CC(C2)CC(n2nnc(C)n2)(C4)C3)c1,-28.4,4.8,-9.7,3.5,110.7*,3.8
Cn1cnc([N+](=O)[O-])c1S(=O)(=O)Nc1ccccc1,-16.1,8.5,-24.6,8.0,0.2,4.8
CC(C)NC(=O)N(C)C[C@H]1Oc2c(NS(=O)(=O)c3ccccc3)cccc2C(=O)N([C@@H](C)CO)C[C@H]1C,·,·,-0.5,26.2,-10.6,·
CN(C)c1nc(N)c([N+](=O)[O-])c(NCc2ccccc2)n1,-11.6,-4.6,-5.3,-6.6,68.4*,-43.5
O=c1ccn(Cc2ccccc2)cc1,-10.1,-9.6,-0.9,-1.2,13.7,3.8
COc1ccc(C(O)C(CN2CCOCC2)c2ccccc2)cc1F (stereo unspecified),9.2,6.5,·,·,-7.2,-0.3
CN(C)CCNC(=O)c1coc(=O)c(Br)c1,-15.1,-2.6,·,7.4,·,-5.5
CC(=O)Nc1ccc2c(c1)C(=O)N(C)[C@H]1CC[C@H](CC(=O)NCc3ccc(Cl)cc3)O[C@H]1CO2,·,·,2.7,3.2,-3.7,·
C[C@@H]1CCCCO[C@H](CN(C)Cc2ccc(C(F)(F)F)cc2)[C@H](C)CN([C@@H](C)CO)C(=O)c2cc(NS(=O)(=O)c3cccs3)ccc2O1,·,·,10.6,31.2,93.3*,·
COc1ccc(CNC(=O)C[C@@H]2C[C@@H]3c4cc(NC(=O)CC5CC5)ccc4O[C@@H]3[C@H](CO)O2)cc1,·,·,-0.8,-8.4,-3.9,·
O=C1c2cccc3cc([N+](=O)[O-])cc(c23)C(=O)N1CCN1CCCC1,94.3*,84.1*,69.5*,31.8,89.9*,74.2*
Cc1sc(NC(=O)CCCC(=O)O)c(C(N)=O)c1-c1ccccc1,36.2,41.4,54.2*,27.0,-9.7,11.1
Cc1cc(=O)oc(C)c1C(=O)NCCCN1CCN(c2ccc(F)cc2)CC1,13.9,6.4,·,·,·,11.6
Cc1noc(C)c1S(=O)(=O)Nc1ccc2c(c1)C(=O)N([C@H](C)CO)C[C@@H](C)[C@H](CN(C)S(=O)(=O)c1ccccc1)O2,·,·,-3.2,-5.6,·,·
COc1ccc(C(=O)N/C(=C\c2cccc3ccccc23)C(=O)N2CCN(C)CC2)cc1OC,1.6,3.9,4.2,-6.4,5.6,7.8
COc1ccc(-c2cn(CC[C@@H]3CC[C@@H](NC(=O)Cc4ccccn4)[C@H](CO)O3)nn2)cc1,·,·,-6.4,9.6,-27.6,·
C[C@@H]1CCCCO[C@@H](CN(C)C(=O)Nc2ccc(C(F)(F)F)cc2)[C@H](C)CN([C@H](C)CO)C(=O)c2cc(NS(=O)(=O)c3cccs3)ccc2O1,·,·,27.3,6.0,85.5*,·
C[C@H]1CCCCO[C@@H](CN(C)S(=O)(=O)c2ccc(Cl)cc2)[C@@H](C)CN([C@@H](C)CO)C(=O)c2cc(NS(=O)(=O)c3ccccc3)ccc2O1,0.9,·,8.1,28.9,?,7.5
SMILES,Shn3 3UTR inh,TRPM1 prom inh,EWS-Fli block,LGR2 antag,PAX8 inh HTS,EBV LMP1 NFkB
Cc1noc(C)c1S(=O)(=O)Nc1ccc2c(c1)C(=O)N([C@@H](C)CO)C[C@@H](C)[C@@H](CN(C)C(=O)Cc1ccccc1)OCCCC[C@@H](C)O2,·,·,-7.6,-6.5,-5.4,·
COC(=O)c1ccc(COc2ccccc2/C=C/C(=O)c2ccc(OCC(=O)O)cc2)cc1,0.8,-2.5,24.9,18.7,17.9,68.6*
Cc1noc(C)c1S(=O)(=O)N(C)C[C@H]1Oc2ccc(NC(=O)Cc3ccccc3)cc2CC(=O)N([C@@H](C)CO)C[C@@H]1C,·,·,4.8,-10.5,-6.0,·
Cc1ccc(S(=O)(=O)Nc2ccc3c(c2)C(=O)N([C@H](C)CO)C[C@H](C)[C@@H](CN(C)S(=O)(=O)c2ccc(Cl)cc2)OCCCC[C@H](C)O3)cc1,·,·,17.8,22.4,94.9*,·
C[C@@H]1CN([C@@H](C)CO)C(=O)c2cc(NS(=O)(=O)c3ccccc3)ccc2O[C@@H](C)CCCCO[C@H]1CN(C)C(=O)Nc1cccc2ccccc12,·,·,6.3,10.9,-5.3,·
CCCc1ccc(-c2cc(C(=O)NN3CCOCC3)c3ccccc3n2)cc1,-25.1,-59.6,·,2.1,·,-15.3
COc1ccc2nc(C)cc(N/N=C/c3cccc(OC)c3O)c2c1,11.1,81.6*,67.7*,5.3,94.8*,5.0
CCOC(=O)N1CCN(C(=O)C2CCC(=O)N(Cc3ccccc3OC)C2)CC1 (stereo unspecified),-21.1,·,-10.0,-6.8,-23.0,46.1*
C[C@H](CO)N1C[C@H](C)[C@@H](CN(C)S(=O)(=O)c2ccc(F)cc2)OCCCC[C@H](C)Oc2ccc(NC(=O)NC3CCCCC3)cc2C1=O,·,·,-1.5,0.5,11.0,·
CC(C)C[C@H](NC(=O)c1nc[nH]c1C(=O)NC(c1ccccc1)c1ccccc1)C(=O)OC(C)(C)C,28.4,8.6,23.4,22.7,67.5*,-19.4
COc1nc(N/N=C/c2ccc(-c3ccccc3[N+](=O)[O-])o2)nc(N2CCOCC2)n1,-16.3,-8.3,-3.0,-46.0,4.4,-5.8
C=C[C@]1(C)C=C2C(=O)[C@@]3(O)OC(=O)[C@@]4(CCCC(C)(C)[C@H]34)[C@@]2(O)CC1,95.1*,·,14.7,12.9,5.5,·
CS(=O)(=O)c1ncc(Cl)c(C(=O)Nc2ccc(OC(F)F)cc2)n1,93.2*,73.4*,·,3.8,·,?
